Screening results deposited in PubChem by several laboratories.
ADAM17 inh = inhibits human ADAM17; inhibition, % at 6.95 µM; actives 0.83% (n = 370,000); P78536; AID 720648; recombinant ADAM17, EDANS/DABCYL FRET peptide cleavage;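 active = inhibition above the mean of compounds lying between control limits plus 3 SD, set per campaign, cut at about 8.5% in these data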
KLK7 zymogen act = activates the human kallikrein-7 zymogen; purified proKLK7, EDANS-DABCYL substrate fluorescence; 100% is mature enzyme control, 0% vehicle; activation, % at 7 µM; actives 0.9% (n = 370,000); AID 652039;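 active = activation above the mean of all tested compounds plus 3 SD, computed per campaign excluding outliers beyond control limits, cut at about 13% in these data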
ADAM10 inh = ADAM10 inhibition, QFRET primary screen. O14672. recombinant ADAM10, EDANS/DABCYL FRET peptide cleavage, 3 h. inhibition, % at 7 µM. actives 0.62% (n = 370,000). AID 720582;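 active = inhibition above a per-campaign cutoff equal to the mean of compounds falling between control-based bounds plus 3 SD, cut at about 20% in these data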
Target sequence (O14672 214-748 limits assumed): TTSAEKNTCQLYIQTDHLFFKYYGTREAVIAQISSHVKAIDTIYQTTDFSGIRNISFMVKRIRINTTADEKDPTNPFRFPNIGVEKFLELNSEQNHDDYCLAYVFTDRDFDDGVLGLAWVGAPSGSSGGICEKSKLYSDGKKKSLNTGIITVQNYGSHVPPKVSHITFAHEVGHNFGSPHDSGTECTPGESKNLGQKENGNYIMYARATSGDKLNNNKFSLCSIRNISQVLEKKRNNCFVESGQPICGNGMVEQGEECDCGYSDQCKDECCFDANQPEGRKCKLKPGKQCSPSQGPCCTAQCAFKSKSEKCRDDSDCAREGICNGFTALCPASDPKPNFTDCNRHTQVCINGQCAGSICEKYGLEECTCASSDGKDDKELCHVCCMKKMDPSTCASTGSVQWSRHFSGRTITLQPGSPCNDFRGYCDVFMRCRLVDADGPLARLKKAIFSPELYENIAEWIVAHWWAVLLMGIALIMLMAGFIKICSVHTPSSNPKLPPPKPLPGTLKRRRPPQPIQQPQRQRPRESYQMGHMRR
rCAG RNA binder = binds r(CAG) RNA repeats; r(CAG) RNA repeat, TO-PRO-1 dye displacement fluorescence; inhibition, % at 3 µM; actives 1.3% (n = 370,000); AID 651821;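 active = inhibition above the plate cutoff, the mean of all test compounds on that plate plus 3 SD, cut at about 35% in these data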;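 also: higher means more dye released from RNA so lower well fluorescence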
AHR act = human AHR activation | AID 2796 | activation, % at 5 µM | AHR-responsive luciferase reporter cells, luminescence | actives 2.5% (n = 320,000) | P35869; in the data active = activation above about 47%
NR3A LBD binder = NR3A (human) ligand-binding domain modulation | Tm shift relative to glycine control, % at 25 µM | AID 1259313 | actives 2.5% (n = 340,000) | NR3A LBD differential scanning fluorimetry, Tm shift; 0% = protein alone, 100% = glycine-bound protein;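 active = melting temperature shift of at least 10% of the positive control shift, at one fixed dose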
rCAG bind conf = r(CAG) RNA repeat binding, confirmation | AID 652065 | TO-PRO-1 dye displacement fluorescence | actives 70% (n = 4,300) | shares compounds with rCAG RNA binder | inhibition, % at 3 µM;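 active = inhibition above a per-plate cutoff, the mean inhibition of sample wells plus 3 SD, cut at about 35% in these data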;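 also: loss of TO-PRO-1 fluorescence as compound displaces dye from 1x1 AA loop RNA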
dCAG dye counter = DNA CAG dye complex inhibition counter-screen | shares compounds with rCAG RNA binder | d(CAG) DNA oligo TO-PRO-1 dye displacement, fluorescence | inhibition, % at 3 µM | actives 94% (n = 4,300) | AID 652068;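 active = inhibition above its plate's cutoff, the mean test-well inhibition plus 3 SD, cut at about 4.8% in these data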;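 also: hits displace the dye from DNA and so lower well fluorescence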
DNA CAG DR = disrupts DNA CAG TO-PRO-1 complex in dose response. shares compounds with rCAG RNA binder. AID 686960. IC50, µM. actives 20% (n = 250). DNA CAG/GTC duplex TO-PRO-1 dye displacement fluorescence; in the data active = IC50 below about 10 µM
Of the large screens only hits and unclear results are named; the others gave an inactive call (follow-up assays come after a bar, where shown); ! = not active in a repeat. An excerpt weighted towards active compounds, which were near 7% of everything screened.

Cc1nn(-c2ccccc2)c(Cl)c1/C=C1\SC(=S)NC1=O	rCAG RNA binder 64.6 | rCAG bind conf 64.3 | dCAG dye counter 17.8
Cc1ccc(OCC(=O)N/N=C\c2cn(C)c3ccccc23)c([N+](=O)[O-])c1	none
O=C(NCCc1ccc(Cl)cc1)c1ccc2c(=O)[nH]c3c(C(=O)NCC4CCCO4)sc(=S)n3c2c1 (stereo not given)	rCAG RNA binder 43.5 (no result: AHR act, NR3A LBD binder) | rCAG bind conf 85.3 | dCAG dye counter 70.1
CCN(CC(=O)Nc1c(F)cccc1F)C(=O)C1CC(=O)N(CCc2ccc(OC)c(OC)c2)C1 (stereo not given)	none
CNc1ccc(Br)cc(C(=O)/C=C/c2cccc(Cl)c2Cl)c1=O	rCAG RNA binder 48 (no result: AHR act) | rCAG bind conf 50 | dCAG dye counter 23
Cc1ccc(OCc2nnc(SCC(=O)Nc3ccc(S(=O)(=O)Nc4cc(C)nc(C)n4)cc3)n2Cc2ccco2)cc1	rCAG RNA binder 37.8 (no result: AHR act, NR3A LBD binder) | rCAG bind conf 46.8 | dCAG dye counter 13.1
Cc1ccc(S(=O)(=O)N2[C@@H](c3ccc(C(C)(C)C)cc3)C(C(=O)O)=CC[C@H]2c2cccc(Cl)c2)cc1	rCAG RNA binder 88 | rCAG bind conf 75 | dCAG dye counter 41
CCc1cccc(OCC(=O)Nc2ccc(S(=O)(=O)Nc3onc(C)c3C)cc2)c1	rCAG RNA binder 37 | rCAG bind conf inactive | dCAG dye counter 7.1
CCOc1ccc(-c2cc(NC(=O)c3c(F)cccc3F)c(C(=O)O)s2)cc1	rCAG RNA binder 82.6 (no result: AHR act) | rCAG bind conf 85.2 | dCAG dye counter 43.7
CCn1c(=S)sc2c(=O)n(CC(=O)Nc3ccccc3)c(C)nc21	none
CS(=O)(=O)c1ccc2nc(NC(=O)Nc3ccc(Cl)cc3)sc2c1	rCAG RNA binder 60.1, NR3A LBD binder 27.6 | rCAG bind conf 54.4 | dCAG dye counter 34.3
COc1ccc(N2C(=O)C3C(c4ccc(C(=O)O)cc4)NC(Cc4ccccc4)(C(=O)O)C3C2=O)c([N+](=O)[O-])c1 (stereo not given)	rCAG RNA binder 37.2 | rCAG bind conf inactive | dCAG dye counter 6.6
N=C1/C(=C\c2ccc(SCc3ccccc3)o2)C(=O)N=C2SC(CC(=O)N3CCOCC3)=NN12	rCAG RNA binder 71.3 | rCAG bind conf 67.9 | dCAG dye counter 30.2
CCOc1cc(/C=N/NC(=O)c2ccc(=O)n(C)c2)ccc1O	none
CC(Oc1ccc(Cl)cc1Cl)C(=O)NC1=NN(c2ccccc2)C(=O)C1 (stereo not given)	rCAG RNA binder 57.7 | rCAG bind conf 53.5 | dCAG dye counter 24.9
O=C(CSc1nc2[nH]ncc2c(=O)[nH]1)Nc1ccccc1C(F)(F)F	none
Cc1ccc(S(=O)(=O)N2[C@@H](c3ccc(Br)cc3)C(C(=O)O)=CC[C@H]2c2ccc(Cl)c(Cl)c2)cc1	rCAG RNA binder 87 | rCAG bind conf 82 | dCAG dye counter 52
COC(=O)c1[nH]c2cc(OC)c(OC)cc2c1NC(=O)Oc1ccccc1	none
O=S1(=O)c2ccc(Br)cc2OC[C@@H](Cc2ccccc2)N1Cc1cn(Cc2ccc(Cl)cc2)nn1	none (no result: AHR act, NR3A LBD binder)
O=c1c(O)c(-c2cc(O)c(O)c(O)c2)oc2cc(O)cc(O)c12	rCAG RNA binder 47, NR3A LBD binder 27 | rCAG bind conf 56 | dCAG dye counter 19 | DNA CAG DR inactive
CCOC(=O)C1=CCN(S(=O)(=O)c2ccc(Br)cc2)C1c1cccc(Cl)c1 (stereo not given)	none (no result: AHR act, NR3A LBD binder)
CCS(=O)(=O)C1=NN2C(=N)/C(=C\c3ccc(OC(=O)c4ccco4)c(Br)c3)C(=O)N=C2S1	none (no result: ADAM17 inh, KLK7 zymogen act, ADAM10 inh, rCAG RNA binder, NR3A LBD binder)
CCCCNC(=O)C[C@H]1C[C@@]2(C(=O)OC)C(=C[C@H](C(C)C)O[C@@H]2C2CC2)N(Cc2cccc3ccccc23)C1=O	none (no result: AHR act, NR3A LBD binder)
Cc1ccc(OCCCC(=O)Nc2ccc(S(=O)(=O)Nc3cc(C)on3)cc2)cc1	rCAG RNA binder 49 | rCAG bind conf 36 | dCAG dye counter 12
O=C(CSc1nc2ccccc2n1CCc1ccccc1)c1ccc(O)c(O)c1	rCAG RNA binder 60.7 (no result: AHR act) | rCAG bind conf 63.7 | dCAG dye counter 38.1
CCOC(=O)C1=C(O)/C(=C/c2ccc(OCC(=O)O)c(OC)c2)SC1=Nc1ccc(OC)cc1	rCAG RNA binder 51.7 | rCAG bind conf 65.3 | dCAG dye counter 20.4
O=C(N/N=C/c1ccncc1)c1cccc(N/N=C/c2ccncc2)c1	none
O=C(NCc1ccccc1)c1ccc2nc(-c3ccco3)c(-c3ccco3)nc2c1	rCAG RNA binder 55.9 | rCAG bind conf 56.1 | dCAG dye counter 25.8
CC(C)(Oc1ccc(Cl)cc1)C(=O)NC1=NN(c2ccccc2)C(=O)C1	rCAG RNA binder 74.2 | rCAG bind conf inactive | dCAG dye counter 12.5
COc1cccc(/C=C/C(=O)c2ccc(NS(=O)(=O)c3ccc(C)cc3)cc2)c1	rCAG RNA binder 35.4, NR3A LBD binder 18.5 | rCAG bind conf 62.0 | dCAG dye counter 20.8
O=C(O)c1cc(S(=O)(=O)Nc2cc(Cl)ccc2Oc2ccccc2)ccc1O	rCAG RNA binder 72.2 | rCAG bind conf 67.4 | dCAG dye counter 30.7
COc1ccc(OC)c(CNc2ccc3c(c2)nc(C)n3C)c1	rCAG RNA binder 44 | rCAG bind conf inactive | dCAG dye counter inactive
Cc1ccc(NC(=O)C2CCCN(c3nnc(-n4cccc4)s3)C2)cc1C (stereo not given)	none (no result: AHR act, NR3A LBD binder)
O=C(CSc1nnc(-c2ccccc2)n1-c1ccc(Cl)cc1)NNC(=S)Nc1ccccc1	none
COc1ccc(-c2cc(-c3nnc(SCC(=O)N4CCOCC4)n3N)[nH]n2)cc1	none (no result: AHR act, NR3A LBD binder)
Cc1ccc(-c2noc(CNC(=O)COc3ccccc3C)n2)cc1	none
COc1ccc(-c2nc3c(C)cc(Br)cn3c2Cc2ccccc2C(F)(F)F)cc1OC	none (no result: AHR act, NR3A LBD binder)
O=S(=O)(Nc1ncnc2c1oc1ccccc12)c1ccc(Cl)s1	rCAG RNA binder 36 | rCAG bind conf inactive | dCAG dye counter inactive
Cc1cccc2cc(/C=N/Nc3ccc(C(=O)O)cc3)c(Cl)nc12	rCAG RNA binder 47.4 | rCAG bind conf 42.8 | dCAG dye counter 10.6
COc1ccc(-c2noc(C3CCCN(C(=O)N[C@@H]4C[C@H]4c4ccccc4)C3)n2)cc1 (stereo not given in full)	none (no result: AHR act, NR3A LBD binder)
CCc1nn2c(N)c(/C=C3\C=Nc4ccccc43)c(=O)nc2s1	none
Cc1nnc(-n2cccc2)s1	none (no result: AHR act, NR3A LBD binder)
COc1cc(Br)cc(/C=C/c2ccc3cccc(O)c3n2)c1O	rCAG RNA binder 35.9, NR3A LBD binder 33.9 | rCAG bind conf inactive | dCAG dye counter 12.6
Cc1ccc(/C=N/NS(=O)(=O)c2ccc([N+](=O)[O-])cc2)o1	none
COC(=O)c1ccc(N2CCOCC2)c(NC(=O)Nc2cccc(OC)c2)c1	none
CN(Cc1ccon1)C(=O)C1CCN(C2CCN(CCCc3ccccc3)CC2)CC1	none (no result: AHR act)
